PubChem BioAssay (NCI)
This is part of a sample that, as a whole, favours compounds with a hit. Of some 79,000 tested, about 15% had one in any assay. Calls of active or inactive are those of the source. Rule as the data show it: active = growth inhibition above about 70%; inactive = the rest.

Key:
[1] = NCI Yeast Anticancer Drug Screen. Data for the rad50 strain (AID 155);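 also: 0% = growth of vehicle-only cultures of the same strain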; details: S. cerevisiae rad50 strain growth inhibition, hits give high values
Outline: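 Inhibition values express reduced yeast growth in compound-treated cultures relative to vehicle-treated controls.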

[2] = NCI Yeast Anticancer Drug Screen. Data for the mec2-1 strain (AID 157); details: S. cerevisiae mec2-1 strain, hits give high values
Outline: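 Strain: mec2-1 (DNA repair/cell cycle alteration). Compound exposure, then growth measured; inhibition expressed relative to vehicle.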

[3] = NCI Yeast Anticancer Drug Screen. Data for the sgs1 mgt1 strain (AID 161);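 also: 0% = growth of cultures given vehicle only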; details: S. cerevisiae sgs1 mgt1 strain, hits give high values
Outline: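 Inhibition of yeast growth, normalised to vehicle-treated controls, is reported for a strain bearing genetic alterations in DNA damage repair.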

[4] = NCI Yeast Anticancer Drug Screen. Data for the cln2 rad14 strain (AID 165);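 also: 0% = growth equal to vehicle treated cultures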; details: S. cerevisiae cln2 rad14 strain, hits give high values
Outline: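 Compounds are applied to the cln2 rad14 yeast strain, and growth is then compared with that of vehicle-treated cultures to give inhibition.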

[5] = NCI Yeast Anticancer Drug Screen. Data for the bub3 strain (AID 167); details: S. cerevisiae bub3 mutant strain, hits give high values
Outline: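 Steps: expose the mutant yeast strain to compound; grow alongside vehicle-treated cultures; measure growth; express inhibition against the vehicle cultures.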

[6] = NCI Yeast Anticancer Drug Screen. Data for the mlh1 rad18 strain (AID 175); details: S. cerevisiae mlh1 rad18 strain growth inhibition, hits give high values
Outline: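 Read-out is yeast growth inhibition, calculated against vehicle-only controls. The compound was applied to a strain engineered with DNA damage repair alterations.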

[7] = at 5.0 µM (retest, dose inferred, filed as 0.5)
[8] = at 50.0 µM (retest, dose inferred, filed as 5.0)

Measured: growth inhibition

C[As](C)SCCC(N)C(=O)NC(CCS[As](C)C)C(=O)O (configuration not stated)
inactive: [1]; [7] 30% | [2]; [7] 20% | [3]; [7] -3% | [4]; [7] 35% | [5]; [7] 2% | [6]; [7] 27%
active: [1]; [8] 98% | [1]; at 50.0 µM 88.9% | [2]; [8] 99% | [2]; at 50.0 µM 90.8% | [3]; [8] 99% | [3]; at 50.0 µM 89.8% | [4]; [8] 98% | [4]; at 50.0 µM 92.2% | [5]; [8] 97% | [5]; at 50.0 µM 90% | [6]; [8] 99% | [6]; at 50.0 µM 75.5%

CCC[CH2][Sn]([CH2]CCC)([N]=C=S)[N]=C=S
active: [1]; [7] 85% | [1]; [8] 97% | [1]; at 50.0 µM 97.9% | [2]; [7] 92% | [2]; [8] 98% | [2]; at 50.0 µM 98% | [3]; [7] 92% | [3]; [8] 98% | [3]; at 50.0 µM 98% | [4]; [7] 87% | [4]; [8] 97% | [4]; at 50.0 µM 97.3% | [5]; [7] 94% | [5]; [8] 97% | [5]; at 50.0 µM 98.4% | [6]; [7] 93% | [6]; [8] 98% | [6]; at 50.0 µM 98.1%

C/C(CC(=O)Nc1ccc([N+](=O)[O-])cc1)=N\Nc1ccc([N+](=O)[O-])cc1[N+](=O)[O-]
active: [1]; [7] 76% | [1]; at 50.0 µM 72%
inactive: [1]; [8] 45% | [2]; [7] 48% | [2]; [8] 47% | [2]; at 50.0 µM 15.9% | [3]; [7] 48% | [3]; [8] 40% | [3]; at 50.0 µM 7.6% | [4]; [7] 33% | [4]; [8] 53% | [4]; at 50.0 µM -33.9% | [5]; [7] 17% | [5]; [8] 34% | [5]; at 50.0 µM 32.5% | [6]; [7] 67% | [6]; [8] 36% | [6]; at 50.0 µM 61.9%

O=P(c1cccc(C(F)(F)F)c1)(c1cccc(C(F)(F)F)c1)c1cccc(C(F)(F)F)c1.O=P(c1cccc(C(F)(F)F)c1)(c1cccc(C(F)(F)F)c1)c1cccc(C(F)(F)F)c1.[Cl][Sn]([Cl])([Cl])[Cl]
inactive: [1]; [7] 3% | [1]; at 50.0 µM 31.7% | [2]; [7] 3% | [2]; at 50.0 µM 18.5% | [3]; [7] 3% | [3]; at 50.0 µM -5.9% | [4]; [7] -10% | [4]; at 50.0 µM 62.8% | [5]; [7] 4% | [5]; at 50.0 µM 48.8% | [6]; [7] 9% | [6]; at 50.0 µM 61.1%
active: [1]; [8] 79% | [2]; [8] 83% | [3]; [8] 79% | [4]; [8] 73% | [5]; [8] 89% | [6]; [8] 81%

[Cl][Hg][c]1ccco1
active: [1]; [7] 99% | [1]; [8] 99% | [1]; at 50.0 µM 99.5% | [2]; [7] 100% | [2]; [8] 99% | [2]; at 50.0 µM 99.5% | [3]; [7] 100% | [3]; [8] 100% | [3]; at 50.0 µM 99.7% | [4]; [7] 99% | [4]; [8] 99% | [4]; at 50.0 µM 99% | [5]; [7] 100% | [5]; [8] 100% | [5]; at 50.0 µM 99.4% | [6]; [7] 99% | [6]; [8] 99% | [6]; at 50.0 µM 99.2%

CC(=O)[O-].CC(=O)[O-].O=C(N/N=C/c1cc(Cl)cc(Cl)c1[OH2+])c1ccncc1.[Zn+2]
active: [6]; at 50.0 µM 70%
inactive: [1]; [7] 4% | [1]; [8] 9% | [1]; at 50.0 µM 31% | [2]; [7] -1% | [2]; [8] 11% | [2]; at 50.0 µM 48.4% | [3]; [7] 7% | [3]; [8] 30% | [3]; at 50.0 µM 60.8% | [4]; [7] 0% | [4]; [8] -4% | [4]; at 50.0 µM 38% | [5]; [7] 1% | [5]; [8] 10% | [5]; at 50.0 µM 32.6% | [6]; [7] 2% | [6]; [8] 11%

O=S(=O)(F)c1cc(Cl)c(O)cc1Cl
inactive: [1]; [7] -143% | [1]; [8] 16% | [2]; [7] -45% | [2]; [8] 48% | [2]; at 50.0 µM 57.8% | [3]; [7] -61% | [3]; [8] 60% | [4]; [7] -41% | [4]; [8] 47% | [4]; at 50.0 µM 51.5% | [5]; [7] -57% | [5]; [8] 39% | [6]; [7] -114% | [6]; [8] 45%
active: [1]; at 50.0 µM 78.3% | [3]; at 50.0 µM 79.6% | [5]; at 50.0 µM 78.2% | [6]; at 50.0 µM 83.2%

C/C=C(\C)C(=O)OC1CC(C)(C)CC2C3=CCC4C5(C)CCC(=O)C(C)(C)C5CCC4(C)C3(C)CCC12C(=O)O (configuration not stated) (tested in a mixture with another compound)
active: [1]; [8] 78% | [1]; at 50.0 µM 86% | [2]; [8] 70% | [2]; at 50.0 µM 84.7% | [3]; [8] 77% | [3]; at 50.0 µM 89.2% | [4]; [8] 88% | [4]; at 50.0 µM 87.9% | [5]; [8] 82% | [5]; at 50.0 µM 86% | [6]; [8] 82% | [6]; at 50.0 µM 84.3%
inactive: [1]; [7] 1% | [2]; [7] -9% | [3]; [7] 5% | [4]; [7] 38% | [5]; [7] 1% | [6]; [7] 26%

CC1=C(CC/C(C)=C/CCC2(C)CCC([C@H](C)C(=O)O)OO2)C(C)(C)CCC1 (some centres not stated) (tested in a mixture with another compound)
active: [1]; [8] 97% | [1]; at 50.0 µM 90.2% | [2]; [8] 97% | [2]; at 50.0 µM 93% | [3]; [8] 96% | [3]; at 50.0 µM 93% | [4]; [8] 97% | [4]; at 50.0 µM 90.5% | [5]; [8] 97% | [5]; at 50.0 µM 92.2% | [6]; [8] 96% | [6]; at 50.0 µM 91.3%
inactive: [1]; [7] 18% | [2]; [7] 39% | [3]; [7] 52% | [4]; [7] 46% | [5]; [7] 9% | [6]; [7] 51%
